Results as given in PubChem BioAssay AID1159580 (chemical genetic matrix, 2015).
Values joined by “and” are separate entries in the source; they are usually repeats but may differ in a detail not shown here. Equal values may be shown once. Out of some 5,500 compounds screened, about 2,000 (36%) were called active. About 18% were inconclusive and are not listed. No stated cut-off is given here; in the data, active means normalized growth mostly below about 0.91 (no sharp cut-off); inconclusive means no clear call, values can overlap the other calls; inactive means mostly above about 0.92. This is one part of the list.

Test: chemical genetic growth profiling, strain panel (AID 1159580);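 further: tested at 20 µM; growth read once vehicle control cultures reached saturation at 30 °C; 1 = growth at the plate median or of vehicle wells; lower values mean less growth of the strain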
Conditions: S. cerevisiae deletion strains, growth OD

Measured: normalized growth

CON
inactive: locus YAL013W, strain DEP1, hits give low values 0.992 | locus YAL021C, strain ccr4, hits give low values 0.994 | locus YAL026C, strain drs2, hits give low values 1.01 | locus YAL030W, strain snc1, hits give low values 1.02 | locus YBL061C, strain skt5, hits give low values 1.01 | locus YBR009C, strain hhf1, hits give low values 1.01 | locus YBR021W, strain FUR4, hits give low values 1 | locus YBR023C, strain chs3, hits give low values 1.01 | locus YBR171W, strain sec66, hits give low values 0.995 | locus YBR229C, strain ROT2, hits give low values 1 | locus YBR231C, strain swc5, hits give low values 1.01 | locus YBR279W, strain paf1, hits give low values 0.991 | locus YCL011C, strain gbp2, hits give low values 1.02 | locus YCL016C, strain dcc1, hits give low values 1.04 | locus YCL029C, strain bik1, hits give low values 0.976 | locus YCL069W, strain vba3, hits give low values 0.976 | locus YCR088W, strain abp1, hits give low values 0.987 | locus YDL005C, strain med2, hits give low values 0.994 | locus YDL035C, strain GPR1, hits give low values 0.988 | locus YDL040C, strain nat1, hits give low values 0.994 | locus YDL074C, strain BRE1, hits give low values 1.04 | locus YDL101C, strain DUN1, hits give low values 1.01 | locus YDL134C, strain PPH21, hits give low values 0.997 | locus YDL185W, strain tfp1, hits give low values 0.968 | locus YDL192W, strain arf1, hits give low values 0.986 | locus YDR001C, strain nth1, hits give low values 0.998 | locus YDR069C, strain doa4, hits give low values 1.02 | locus YDR101C, strain arx1, hits give low values 1.02 | locus YDR137W, strain rgp1, hits give low values 1.03 | locus YDR150W, strain NUM1, hits give low values 0.993 | locus YDR159W, strain sac3, hits give low values 0.993 | locus YDR162C, strain NBP2, hits give low values 0.98 | locus YDR195W, strain ref2 0.993 | locus YDR297W, strain sur2, hits give low values 1.02 | locus YDR318W, strain mcm21, hits give low values 0.99 | locus YDR334W, strain swr1, hits give low values 0.975 | locus YDR335W, strain msn5, hits give low values 1.02 | locus YDR388W, hits give low values 1.01 | locus YDR392W, strain spt3, hits give low values 1.12 | locus YDR502C, strain sam2, hits give low values 0.999 | locus YEL003W, strain gim4, hits give low values 0.993 | locus YEL037C, strain rad23, hits give low values 0.984 | locus YEL061C, strain CIN8 (second series), hits give low values 0.99 | locus YEL061C, strain CIN8, hits give low values 0.997 | locus YER015W, strain faa2, hits give low values 1.01 | locus YER016W, strain bim1, hits give low values 1.02 | locus YER110C, hits give low values 0.981 | locus YER111C, strain swi4, hits give low values 1.01 | locus YER155C, strain BEM2 (second series), hits give low values 1.05 | locus YER155C, strain BEM2, hits give low values 0.991 | locus YER167W, strain BCK2, hits give low values 0.997 | locus YFR010W, strain ubp6, hits give low values 0.976 | locus YGL078C, strain dbp3, hits give low values 0.984 | locus YGL086W, strain mad1, hits give low values 1.02 | locus YGL167C, strain pmr1, hits give low values 0.993 | locus YGL173C, strain kem1, hits give low values 0.998 | locus YGL227W, strain vid30, hits give low values 0.995 | locus YGL240W, strain doc1, hits give low values 0.994 | locus YGL248W, strain PDE1, hits give low values 1.02 | locus YGL253W, strain hxk2, hits give low values 1.01 | locus YGR135W, strain pre9, hits give low values 0.982 | locus YGR229C, strain SMI1, hits give low values 1.01 | locus YGR252W, strain gcn5, hits give low values 1.03 | locus YHR013C, strain ard1, hits give low values 1.03 | locus YHR027C, strain rpn1, hits give low values 1.02 | locus YHR030C, strain SLT2, hits give low values 0.989 and 0.974 | locus YHR079C, strain IRE1 (second series), hits give low values 0.98 | locus YHR079C, strain IRE1, hits give low values 0.987 | locus YHR094C, strain hxt1, hits give low values 1 | locus YHR129C, strain ARP1, hits give low values 0.997 | locus YHR142W, strain chs7, hits give low values 1.01 | locus YHR200W, strain rpn10, hits give low values 0.969 | locus YIL066C, strain RNR3, hits give low values 1.02 | locus YIL073C, strain SPO22, hits give low values 0.941 | locus YIL125W, strain kgd1, hits give low values 0.999 | locus YIR030C, strain dcg1, hits give low values 0.993 | locus YJL092W, strain hpr5, hits give low values 0.998 | locus YJL095W, strain BCK1 (second series), hits give low values 1.02 | locus YJL095W, strain BCK1, hits give low values 1.06 and 0.986 | locus YJL115W, strain asf1, hits give low values 0.989 | locus YJL129C, strain trk1, hits give low values 1.02 | locus YJL134W, strain LCB3, hits give low values 0.99 | locus YJL154C, strain vps35, hits give low values 0.981 | locus YJL164C, strain tpk1, hits give low values 0.996 | locus YJL166W, strain qcr8, hits give low values 0.981 | locus YJL168C, strain set2, hits give low values 0.996 | locus YJL187C, strain SWE1 (second series), hits give low values 1.01 | locus YJR043C, strain POL32, hits give low values 1.01 | locus YJR066W, strain TOR1, hits give low values 0.92
